Data taken from PubChem BioAssay (NCATS).
Results filed as inconclusive are left out. The source made the active and inactive calls. Calls follow the shape of the dose curve; as a rule, active = well fitted curve in the direction sought with a large enough effect; inconclusive = small, poorly fitted or top-dose-only effect, or another doubt; inactive = no such curve, though single readings can be large; an effect the other way counts as inactive or inconclusive.

Experiments:
[1] = Cell Viability - LYMP2-010 (AID 981); also: nearly all actives have a fitted effect of over 55% in size
Method in brief: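 This 24 hr viability screen uses LYMP2-010 lymphoblastoid cells, quantifies ATP via luciferase luminescence, and derives AC50 from Hill fits of qHTS concentration-response data.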

[2] = Cell Viability - LYMP2-012 (AID 982);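 also: cellular ATP by luciferase luminescence where a drop means cytotoxicity; cells exposed to compound for one day before reading; nearly all actives have a fitted effect of over 55% in size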
[3] = Cell Viability - LYMP2-014 (AID 983);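 also: series mostly up to about 92 µM; cells exposed to compound for 24 h at 37 °C; nearly all actives have a fitted effect of over 50% in size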
Method in brief: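 Quantitative HTS in lymphoblastoid cells: 24 hr compound exposure, then CellTiter-Glo ATP luminescence. Positive control was tetraoctylammonium bromide, 6.4pM to 92 uM.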

[4] = Cell Viability - LYMP2-016 (AID 984); also: nearly all actives have a fitted effect of over 55% in size
Method in brief: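 Cells were seeded at 2500 per well and rested 5 hr before a 24 hr compound exposure at 37 C. Viability was then gauged as cellular ATP by luciferase luminescence, with AC50 values fitted to the Hill equation.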

[5] = Cell Viability - LYMP2-018 (AID 985); also: nearly all actives have a fitted effect of over 50% in size
Method in brief: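 In this qHTS viability assay, cells are treated for 24 hr and cellular ATP is quantified by luciferase-based luminescence, with tetraoctylammonium bromide as positive control.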

[6] = Cell Viability - LYMP2-022 (AID 987); also: nearly all actives have a fitted effect of over 55% in size
Method in brief: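 In this qHTS cytotoxicity screen, compound titrations were incubated 24 hr at 37 C with human lymphoblastoid cells in complete medium. Luciferase-based ATP luminescence provided the viability signal.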

[7] = Cell Viability - LYMP2-024 (AID 988); also: nearly all actives have a fitted effect of over 60% in size
Method in brief: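 Cells at 2500 per well received compound for 24 hr after a 5 hr settling period. Viability was scored by CellTiter-Glo luminescence, with AC50 from Hill fits.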

[8] = Cell Viability - LYMP2-026 (AID 989);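 also: cells exposed to compound for 24 h at 37 °C; nearly all actives have a fitted effect of over 50% in size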
Method in brief: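 Acute toxicity screen in complete culture medium, with 24 hr compound exposure at 37 C. Viability read as cellular ATP via luciferase reaction, with tetraoctylammonium bromide (6.4pM to 92 uM) as positive control.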

[9] = Cell Viability - LYMP1-002 - Assay at 24 hr (AID 993)
Method in brief: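 Viability was judged from intracellular ATP using a luciferase read-out, following a 24-hour compound incubation at 37 C of lymphoblastoid cells seeded at 2500 per well. Concentration-response data were fitted to the Hill equation for AC50.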

[10] = Cell Viability - LYMP1-002 - Assay at 40 hr (AID 994); also: nearly all actives have a fitted effect of over 60% in size
Method in brief: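 Concentration-dependent ATP loss after 40 hr treatment at 37 C defined toxicity; AC50 values were obtained by fitting the standard Hill equation.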

[11] = test system: Zika virus NS2B-NS3 protease (unlinked complex); experiment: Confirmatory screen GU AMC qHTS for Zika virus inhibitors (AID 1347153); also: nearly all actives have a fitted effect of over 70% in size
Method in brief: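 Noncovalent NS2B hydrophilic domain/NS3 protease complex (25 nM) in 10 mM Tris-HCl pH 8.0, 0.01% Tween 20 was preincubated 15 min at room temperature with compounds. Then 10 µM AMC substrate (Km 18.3 µM) was added; fluorescence was read over 15 min and fitted to a 4-parameter Hill equation.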

Measured: Potency

CCOc1cc(C=O)ccc1O
not listed: [11]
inactive: all other assays above

C[C@@H]1[C@@H]2Cc3ccc(O)cc3[C@@]1(C)CCN2CCc1ccccc1
inactive: [11]
